Consider 91 molecules from PubChem BioAssay AID488896 (Broad Institute, 2010).

SMILES strings stand for the structures. The campaign covered roughly 320,000 compounds. About 3,100 (0.97%) were called active. This is one part of a sample in which actives are shown more often than they occur. A number with no mark means an inactive call.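 The calls were made as follows: active = mean replicate inhibition of at least 70% and a set share of replicates each scoring 70 or more; inconclusive = meets just one of the two criteria; inactive = fails both criteria.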

The target of this experiment is Scavenger receptor class B member 1 (Mus musculus) (UniProt Q61009). Briefly: inhibitors of SR-BI mediated HDL lipid uptake, primary screen, ldlA[mSR-BI] cells, fluorescence, single point (AID 488896).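 Also: 0% = median of neutral control wells and 100% = median of positive control wells.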 Conditions: ldlA[mSR-BI] CHO cells, DiI-HDL uptake fluorescence, 3 h; at 12.5 µM; hits give high values.
Sequence of Scavenger receptor class B member 1 (Mus musculus) (Q61009 whole entry, looked up): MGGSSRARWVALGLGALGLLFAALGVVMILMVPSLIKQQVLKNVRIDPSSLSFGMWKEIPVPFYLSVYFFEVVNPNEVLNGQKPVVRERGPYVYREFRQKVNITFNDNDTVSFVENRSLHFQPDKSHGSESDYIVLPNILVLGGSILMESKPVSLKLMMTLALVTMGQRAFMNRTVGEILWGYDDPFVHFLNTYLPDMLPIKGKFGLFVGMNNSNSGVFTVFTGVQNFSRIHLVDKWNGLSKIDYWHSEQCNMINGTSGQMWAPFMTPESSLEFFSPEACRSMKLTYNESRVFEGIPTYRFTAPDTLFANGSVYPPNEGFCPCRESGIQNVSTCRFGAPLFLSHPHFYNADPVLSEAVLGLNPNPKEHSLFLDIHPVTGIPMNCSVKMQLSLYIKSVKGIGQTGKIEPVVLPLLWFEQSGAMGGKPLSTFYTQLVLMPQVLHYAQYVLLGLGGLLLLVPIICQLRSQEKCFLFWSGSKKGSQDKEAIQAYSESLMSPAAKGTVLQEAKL
`N#C/C(=C\c1ccccc1C(F)(F)F)C(=O)Nc1ccccc1F`: the inhibition (in general, the drop in the measured response relative to a control, in per cent) was -32.2%.
On to `COc1ccc(S(=O)(=O)N2CCc3ccccc32)cc1C(=O)Nc1cc(S(C)(=O)=O)ccc1Cl`, for which the inhibition is 27.5%.
With `COc1ccccc1NC(=O)N(O)C1(C#N)CCCCC1`, the inhibition was 2.4%.
Turning to `CCN(CC(=O)Nc1c(F)cccc1F)C(=O)Cc1cccs1`, the inhibition was 9.34%.
The same measure for `NC(=O)C1CCN(C(=O)c2cc(S(=O)(=O)N3CCN(c4ccccc4)CC3)ccc2Cl)CC1`: -3.45%.
In the case of `CCN(CC)c1ccc(C(=O)N/N=C/c2ccc(N3CCOCC3)cc2)cc1` it was 25%.
For `CS(=O)(=O)c1ccc2nc(NC(=O)C3C4C=CC(C4)C3C(=O)O)sc2c1` (stereo unspecified), the inhibition was 5.33%.
As for `COc1cc(NC(=O)COc2ccccc2Cl)ccc1NC(=O)C(C)C`, the inhibition was 49.8%.
In the case of `O=C(Nc1ccccc1)Oc1cccc2cccnc12` it was -13.2%; in that of `CC(=O)N1CCN(C(=O)c2cc(-c3ccc(Cl)s3)nc3ccccc23)CC1`, 33.7%.
The same measure for `CN(C)CCNC(=O)c1ccc(Cl)c2cc3ccccc3nc12`: -8.43%; for `COc1ccc(-c2nc3n(c2Br)CCC3)cc1`: 4.81%.
The same measure for `O=C1Nc2ccc(Br)cc2/C1=N/N=C/C1=C(N2CCOCC2)C(=C\c2ccccc2)/CC1`: 147% (active); for `NC(=O)C1(N2CCCCC2)CCN(C(=S)Nc2ccc(Cl)cc2)CC1`: -24.6%.
Take `COc1cc(OC)c(C(=O)NNC(=O)c2ccc(NS(=O)(=O)c3cccs3)cc2)cc1OC`: the inhibition was -10.6%.
In the case of `Cc1cccc(C(=O)Nc2ccccc2N2CCN(c3ccc(F)cc3)CC2)c1` it was 74.9% (active).
As for `COc1cc(CN2CCC(C(N)=O)CC2)ccc1OCc1ccccc1`, the inhibition was -14.9%.
`Cc1ccc(Nc2c(O)nc[nH]c2=O)cc1C`: the inhibition was 4.84%.
The same measure for `O=C(CSc1nnc(N2CCOCC2)n1-c1cccc(F)c1)N1CCN(c2ccccn2)CC1`: 0.884%.
Consider `CC(C)(C)C(=O)Nc1ccc(C(=O)N/N=C/c2ccccc2OC(=O)c2ccc(Cl)cc2Cl)cc1`, for which the inhibition was 94.1% (active).
For the molecule `C(=N/Nc1cc(N2CCOCC2)nc(N2CCOCC2)n1)/c1ccccc1`, the inhibition is 76% (active).
Take `CC(=NNC(=S)N1CCCCCC1)c1ccccn1`: the inhibition is 22.4%.
The same measure for `CN(C)c1ccc(C2N(C)C(=O)c3ccccc3N2C)cc1` (stereo unspecified): -4.86%; for `COc1cccc(/C=C2/SC(=S)N(CC(=O)NC3C=CS(=O)(=O)C3)C2=O)c1` (stereo unspecified): 6.75%.
In the case of `COc1ccc(CC(=O)NC(C)c2ccc(Cl)c(Cl)c2)cc1S(=O)(=O)N1CCOCC1` (stereo unspecified) it was 4.63%; in that of `O=C1C[C@@H]2c3c(cccc3CN1Cc1ccccc1)C[C@@H](O)[C@H]2O`, -2.09%; in that of `CCOc1ccc2nc(NC(=O)c3cc([N+](=O)[O-])ccc3N3CCOCC3)sc2c1`, 78.1% (active).
In the case of `CCCCN(C)CCC(=O)Nc1ccc(Cl)cc1` it was -5.92%; in that of `O=C(NCCc1ccc(F)cc1)c1n[nH]c2ccccc12`, 22.1%.
In the case of `Cc1ccc(OCC(=O)Nc2ccc(N3CCN(C(=O)c4ccco4)CC3)cc2)c(C)c1`, the inhibition is 78% (active).
In the case of `C=CCCC(=O)N1C[C@H]2CON(C)[C@H]2C[C@H]1c1cccc(Nc2ccccc2)c1` it was 2.33%; in that of `C=CCNC(=O)/C(=C\c1cccc([N+](=O)[O-])c1)NC(=O)c1ccccc1`, -15%; in that of `O=[N+]([O-])c1cccc(C=NN=Cc2ccccc2O)c1`, 45.3%.
For `N#CC(Cc1cc2ccccc2n1S(=O)(=O)c1ccccc1)OCc1ccccc1` (stereo unspecified), the inhibition is 4.98%.
As for `O=C(CC(=O)c1cccnc1)c1ccccc1`, the inhibition was 1.21%.
Regarding `COc1ccc(OC)c(-c2csc(NC(=O)C3=NNC(=O)CC3)n2)c1`, the inhibition is 74.1% (active).
As for `COc1ccc(/C=N/NC(=O)c2cc(-c3cccc(C)c3)nc3ccccc23)cc1O`, the inhibition is 66.3%.
As for `Cc1ccc(C)c(N2CCN(C(=O)CCCCn3c(=O)[nH]c4ccccc4c3=O)CC2)c1`, the inhibition was 16.6%.
The same measure for `COc1ccc2c(c1)c(=Cc1ccc(N(C)C)cc1)c1cc(-c3ccccc3)[n+](C)n12`: -63.4%; for `O=C(Nc1ccn(CCCNCc2ccc3[nH]ccc3c2)c(=O)n1)OCc1ccccc1`: 14.3%.
The same measure for `COc1ccc(C(=O)Nc2ccc(N3CCC(C)CC3)cc2)cc1Br`: 94.5% (active).
In the case of `COc1cc(C2c3cc4c(cc3C(O)C3COC(=O)C23)OCO4)cc(OC)c1OC` (stereo unspecified) it was -0.16%; in that of `COc1ccc(OC)c(NC(=O)c2cccc(S(=O)(=O)N3CCN(C(C)=O)CC3)c2)c1`, 10.1%; in that of `COc1ccc(S(=O)(=O)N2CCC(C(=O)OCC(=O)c3ccccc3)CC2)cc1[N+](=O)[O-]`, -14.3%.
`C/C(=N\NC(=O)c1ccc2ccccc2c1)c1cccnc1`: the inhibition was -22.1%.
In the case of `O=C(N/N=C/c1ccc(OCC2COCCO2)cc1)c1ccc(Br)cc1` (stereo unspecified) it was 74.1% (active); in that of `CCC(=O)Nc1sc(C(=O)Nc2ccccc2)c(C)c1C(=O)OC`, 68.4%.
As to `CCCOC(=O)c1[nH]c2c(c1C)C(=O)CC(c1cc(OC)c(OC)c(OC)c1)C2` (stereo unspecified), the inhibition was 81.3% (active).
In the case of `CCCCN(C(=O)c1cccc(N2C(=O)c3ccccc3C2=O)c1)c1c(N)n(CCCC)c(=O)[nH]c1=O` it was 9.37%; in that of `CN1C(c2ccc(F)cc2)=CS/C1=C(/C#N)c1nnc2n1-c1ccccc1SC2`, 32.2%; in that of `CC(C)=C(NC(=O)c1ccccc1)C(=O)N/N=C(\C)c1ccccc1O`, -7.68%.
The same measure for `COc1ccc(-c2ccc3c(c2)C2CC3CCN2CCC#N)cc1` (stereo unspecified): 33.2%; for `C/C(=N\NC(=O)c1ccoc1C)c1ccccc1O`: 95.2% (active); for `CCOC(=O)C/C(C)=N\Nc1ccc([N+](=O)[O-])cc1[N+](=O)[O-]`: -9.86%.
For the molecule `COc1cc(/C=C/CNC[C@H]2O[C@@H](n3cnc(C(N)=O)n3)[C@H](O)[C@@H]2O)ccc1O`, the inhibition is -8.12%.
In the case of `Cc1ccc(-n2c(SCC(=O)N/N=C/C=C/c3ccccc3[N+](=O)[O-])nc3ccccc3c2=O)cc1`, the inhibition was 74% (active).
Consider `Cc1nc(-c2ccc(F)cc2)c(CC(=O)N(C)CC(=O)Nc2c(C)cccc2C)s1`, for which the inhibition was -10.6%.
For the molecule `COc1cc(OC)c(C(=O)Nc2ccccc2-c2ccccc2)cc1OC`, the inhibition was 20.8%.
The same measure for `Cc1ccc(-n2c(SCC(=O)Nc3ncc(Cl)cc3Cl)nc3ccccc32)cc1`: 78.1% (active).
The same measure for `CC1(C)Cc2cccc(OCC(N)=O)c2O1`: 10.8%; for `O=C(N/N=C/c1ccc(OC(=O)c2ccccc2Cl)cc1)c1ccc(O)cc1`: 44.4%; for `C=CCn1c(=O)n(C)c2c(=O)n(C)c(=O)n(C)c21`: 1.14%.
The same measure for `CC(=O)c1ccc(N=C2SCCCN2C(=O)C2CCCCC2)cc1`: 78.7% (active).
For `COCCNC(=S)N/N=C/c1c(C)[nH]c2ccccc12`, the inhibition was 2.4%.
The same measure for `CCc1nnc(NC(=O)c2cc(S(=O)(=O)N3CCN(CC)CC3)ccc2Cl)s1`: -25.4%.
The same measure for `O=C(NCc1ccco1)c1ccc(Cn2c(=O)c3sccc3n(Cc3ccc(F)cc3)c2=O)cc1`: 28.8%; for `O=C1CC(C(=O)O)NC(=S)N1` (stereo unspecified): -3.49%; for `CCCN(CC(=O)Nc1ccccc1C)C(=O)c1ccc(OCC(=O)N2CCOCC2)c(OCC)c1`: 13.8%.
In the case of `COc1cc(NC(=O)c2cccs2)ccc1NC(=O)c1ccccc1Cl` it was 83.3% (active); in that of `O=c1oc2ccccc2c(=O)c2ccccc12`, -23.4%; in that of `COc1ccc(OC)c(NC(=O)CC(Cc2ccccc2OC)C(=O)O)c1` (stereo unspecified), -10.9%.
Turning to `COc1ccccc1C(=O)Nc1ccc(NC(=O)c2ccco2)c(C)c1`, the inhibition was 44.6%.
`CSCCC(NC(=O)COc1ccccc1)C(=O)N1CCN(c2cccc(C(F)(F)F)c2)CC1` (stereo unspecified): the inhibition was 13.3%.
In the case of `CCCCC(=O)N/N=C(\C)CC(=O)Nc1cc(Cl)ccc1OC`, the inhibition was 27.7%.
Take `CCOc1cc(N2CCOCC2)c(OCC)cc1NC(=O)c1ccc(C)s1`: the inhibition was 37%.
In the case of `C(=N\Nc1ccc2ccccc2n1)/c1ccc2c(c1)OCO2`, the inhibition is 7.43%.
In the case of `CC(C)C[C@H]1CN([C@@H](CC(C)C)CN2CCC[C@@H]2CN2C(=O)C(=O)NC[C@@H]2Cc2ccccc2)C(=O)C(=O)N1CCc1ccccc1`, the inhibition was 20.9%.
In the case of `CC1=NN(C(=O)c2ccc(Br)cc2)C(O)(c2ccccc2)C1` (stereo unspecified) it was 88.2% (active); in that of `Cc1cc(OCCCC(=O)Nc2cc(S(=O)(=O)N3CCOCC3)ccc2N2CCOCC2)ccc1Cl`, 17.2%.
The same measure for `CCOc1ccc(C(C)=O)cc1COC(=O)CNC(=O)c1cccs1`: 72.6% (active); for `O=S1(=O)CCOC[C@H](Cc2ccccc2)N1Cc1ccccc1Br`: -16.4%; for `COc1ccc2c(c1)C(c1cccs1)=NNC(c1cccnc1)=N2`: -13.8%.
In the case of `Cc1c[n+]([O-])ccc1[N+](=O)[O-]` it was 4.11%.
For `O=C(NCCCN1CCOCC1)c1ccc(N2CCCC2)c([N+](=O)[O-])c1`, the inhibition is -14.3%.
Turning to `COc1ccc(NC(=O)c2cccc(NC(=O)c3ccco3)c2)c(OC)c1`, the inhibition was 75.7% (active).
The same measure for `COc1ccc(-c2c(C)cc3oc(=O)cc(-c4ccccc4)c3c2C)cc1F`: 68.3%.
The same measure for `Brc1ccc(-c2csc(N/N=C/c3ccc4c(c3)OCO4)n2)cc1`: 79.4% (active); for `COc1cccc(/C=N/NC(=O)CNC(=O)c2ccc(S(=O)(=O)N3CCOCC3)cc2)c1OC`: 8.73%.
The same measure for `CN(C)/N=C/c1cc(Cl)cc([N+](=O)[O-])c1O`: -14.6%; for `COc1cc(O)c2c(=O)c3c(O)c(O)ccc3oc2c1OC`: 10.1%; for `CCOc1cc(CN2CCN(C(=O)CC(C)C)CC2)ccc1OC`: 1.83%.
